Common to all, as to assay: DAPPL (digital affinity profiling via proximity ligation, sequencing); 10 mM Tris-HCl pH 7.5, 50 mM NaCl, 1 mM DTT, 4% glycerol, room temperature, 30 min; GST-TFs on glutathione beads, 16-mer random dsDNA library, 0.1% formaldehyde crosslink after washing; high values mean tight binding
Settings in all cases: protein: recombinant; tags: N-terminal GST; dsDNA, one strand shown

One experiment deals with T1, FLI1 (Homo sapiens, UniProt Q01543 1-452).
T1 sequence: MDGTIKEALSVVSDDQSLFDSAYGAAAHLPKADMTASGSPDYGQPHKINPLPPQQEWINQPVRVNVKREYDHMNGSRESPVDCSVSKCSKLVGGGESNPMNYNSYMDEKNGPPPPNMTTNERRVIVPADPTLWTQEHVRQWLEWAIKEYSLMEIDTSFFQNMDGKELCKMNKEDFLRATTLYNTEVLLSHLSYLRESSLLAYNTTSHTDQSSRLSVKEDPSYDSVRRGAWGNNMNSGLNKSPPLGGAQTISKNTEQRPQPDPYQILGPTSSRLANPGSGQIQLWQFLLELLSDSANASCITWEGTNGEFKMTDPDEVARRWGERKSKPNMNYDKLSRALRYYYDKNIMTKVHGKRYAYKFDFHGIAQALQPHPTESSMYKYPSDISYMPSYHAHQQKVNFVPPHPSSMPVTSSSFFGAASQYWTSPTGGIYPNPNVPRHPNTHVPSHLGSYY
The gist of the method:
(§1)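 Binding signal is given per hexamer as its read frequency for a factor divided by its frequency in the tag-only sample. GST-fused human transcription factors were expressed in yeast, captured on glutathione beads, barcoded with DNA and pooled with that sample, then incubated with 200 nmole of a 16-mer random double-stranded DNA library in Tris/NaCl/DTT/glycerol buffer for 30 min at room temperature. The pools were then washed, crosslinked, proximity-ligated, amplified by PCR and sequenced on an Illumina NextSeq500.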

For the next experiment, the target named is T2, ELK1 (Homo sapiens, UniProt P19419 1-428).
T2 sequence: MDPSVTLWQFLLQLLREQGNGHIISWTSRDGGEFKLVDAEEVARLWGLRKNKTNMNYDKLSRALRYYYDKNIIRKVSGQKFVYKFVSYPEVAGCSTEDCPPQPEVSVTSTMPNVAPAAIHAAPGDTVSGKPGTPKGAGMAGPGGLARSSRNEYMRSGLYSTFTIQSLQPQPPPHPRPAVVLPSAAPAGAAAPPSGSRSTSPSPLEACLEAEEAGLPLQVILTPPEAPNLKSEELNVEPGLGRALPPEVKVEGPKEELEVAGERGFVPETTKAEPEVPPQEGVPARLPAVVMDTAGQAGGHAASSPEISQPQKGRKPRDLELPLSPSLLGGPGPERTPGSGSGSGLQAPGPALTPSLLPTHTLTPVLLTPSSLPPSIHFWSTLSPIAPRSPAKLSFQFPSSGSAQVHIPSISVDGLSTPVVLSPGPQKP
An outline of the steps:
as §1

Another experiment concerns the target T3, GABPA (Homo sapiens, UniProt Q06546 1-454).
T3 sequence: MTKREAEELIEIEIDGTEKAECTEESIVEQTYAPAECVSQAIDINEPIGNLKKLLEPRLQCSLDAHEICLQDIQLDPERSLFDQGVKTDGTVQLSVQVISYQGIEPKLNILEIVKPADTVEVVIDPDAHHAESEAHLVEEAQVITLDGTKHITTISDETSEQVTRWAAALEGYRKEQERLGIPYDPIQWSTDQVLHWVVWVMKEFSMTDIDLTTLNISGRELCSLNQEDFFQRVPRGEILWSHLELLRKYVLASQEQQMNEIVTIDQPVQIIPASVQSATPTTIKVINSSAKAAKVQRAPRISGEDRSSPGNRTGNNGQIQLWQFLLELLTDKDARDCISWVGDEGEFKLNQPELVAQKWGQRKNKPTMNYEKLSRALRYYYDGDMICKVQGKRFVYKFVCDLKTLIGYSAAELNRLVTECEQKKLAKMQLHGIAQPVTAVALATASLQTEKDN
An outline of the steps:
as §1

The target in a further experiment is T4, ERG (Homo sapiens, UniProt P11308 1-479).
T4 sequence: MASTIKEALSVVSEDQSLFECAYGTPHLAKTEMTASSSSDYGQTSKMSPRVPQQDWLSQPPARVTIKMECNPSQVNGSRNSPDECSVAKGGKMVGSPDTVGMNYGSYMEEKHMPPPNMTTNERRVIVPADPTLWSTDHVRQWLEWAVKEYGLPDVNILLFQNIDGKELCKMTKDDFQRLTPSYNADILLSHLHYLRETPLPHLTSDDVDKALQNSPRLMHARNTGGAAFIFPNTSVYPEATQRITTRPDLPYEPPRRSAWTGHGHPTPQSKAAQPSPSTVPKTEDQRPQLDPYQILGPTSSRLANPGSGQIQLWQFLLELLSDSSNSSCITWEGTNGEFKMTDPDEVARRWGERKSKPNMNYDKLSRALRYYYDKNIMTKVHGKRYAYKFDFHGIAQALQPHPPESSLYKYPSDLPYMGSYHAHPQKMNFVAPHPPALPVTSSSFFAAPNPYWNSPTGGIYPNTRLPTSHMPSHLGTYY
The gist of the method: as §1

The target in the next experiment is ELF1 (Homo sapiens, UniProt P32519 1-619). An outline of the steps:
as §1

Another experiment has as its target T5, EHF (Homo sapiens, UniProt Q9NZC4 1-300).
T5 sequence: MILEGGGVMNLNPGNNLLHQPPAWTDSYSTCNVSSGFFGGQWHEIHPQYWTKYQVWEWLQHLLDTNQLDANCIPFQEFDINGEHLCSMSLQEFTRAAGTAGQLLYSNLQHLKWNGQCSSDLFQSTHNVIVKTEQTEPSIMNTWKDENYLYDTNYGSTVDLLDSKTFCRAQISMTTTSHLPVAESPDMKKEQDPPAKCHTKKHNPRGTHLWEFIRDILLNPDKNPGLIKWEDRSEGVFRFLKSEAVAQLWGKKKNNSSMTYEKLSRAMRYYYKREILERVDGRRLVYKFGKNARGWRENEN
An outline of the steps: as §1

For the next experiment, the target named is SPI1 (Homo sapiens, UniProt P17947 1-270). An outline of the steps: as §1
Another experiment deals with SPIB (Homo sapiens, UniProt Q01892 1-262). An outline of the steps:
as §1

The target of a further experiment is T6, ELK3 (Homo sapiens, UniProt P41970 1-407).
T6 sequence: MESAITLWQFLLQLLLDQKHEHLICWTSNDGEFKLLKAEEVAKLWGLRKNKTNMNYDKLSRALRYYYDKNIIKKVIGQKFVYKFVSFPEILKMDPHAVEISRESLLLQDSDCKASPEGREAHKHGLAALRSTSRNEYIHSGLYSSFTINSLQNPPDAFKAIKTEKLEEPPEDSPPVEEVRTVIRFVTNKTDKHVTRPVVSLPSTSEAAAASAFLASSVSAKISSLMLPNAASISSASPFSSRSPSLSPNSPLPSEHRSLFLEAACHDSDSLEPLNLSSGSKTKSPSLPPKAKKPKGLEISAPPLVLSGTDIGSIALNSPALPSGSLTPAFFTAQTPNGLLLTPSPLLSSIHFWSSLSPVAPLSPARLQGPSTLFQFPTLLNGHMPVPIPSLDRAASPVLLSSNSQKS
The gist of the method:
as §1

ELF1, sequence (P32519 whole entry): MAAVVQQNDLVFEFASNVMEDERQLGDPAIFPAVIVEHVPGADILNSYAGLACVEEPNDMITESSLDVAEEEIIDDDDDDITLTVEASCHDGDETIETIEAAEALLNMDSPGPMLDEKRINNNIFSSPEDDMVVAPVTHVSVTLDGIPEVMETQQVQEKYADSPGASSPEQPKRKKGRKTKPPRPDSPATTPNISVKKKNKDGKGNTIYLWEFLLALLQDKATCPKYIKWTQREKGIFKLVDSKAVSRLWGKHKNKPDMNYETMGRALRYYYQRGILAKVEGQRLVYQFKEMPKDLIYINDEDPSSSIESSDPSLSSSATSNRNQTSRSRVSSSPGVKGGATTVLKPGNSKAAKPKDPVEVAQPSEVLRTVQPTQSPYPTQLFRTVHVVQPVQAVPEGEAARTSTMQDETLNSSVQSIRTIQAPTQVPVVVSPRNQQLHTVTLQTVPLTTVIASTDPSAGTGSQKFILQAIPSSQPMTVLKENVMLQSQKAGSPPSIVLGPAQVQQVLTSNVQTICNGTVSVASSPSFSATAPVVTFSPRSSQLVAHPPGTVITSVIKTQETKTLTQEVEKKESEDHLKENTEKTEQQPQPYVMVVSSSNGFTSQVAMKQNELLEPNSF
SPIB, sequence (Q01892 whole entry): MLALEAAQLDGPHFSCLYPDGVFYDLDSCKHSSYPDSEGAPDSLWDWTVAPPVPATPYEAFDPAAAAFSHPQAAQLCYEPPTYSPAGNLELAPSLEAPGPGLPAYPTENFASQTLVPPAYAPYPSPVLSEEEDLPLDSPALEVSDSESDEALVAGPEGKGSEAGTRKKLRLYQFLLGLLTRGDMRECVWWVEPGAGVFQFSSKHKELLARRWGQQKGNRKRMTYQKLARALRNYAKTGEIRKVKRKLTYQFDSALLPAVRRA

Turning to AGCTTT, the binding signal with FLI1 is 1.21 fold enrichment (6-mer frequency, TF over GST control); with ELK1, 1.2 fold enrichment (6-mer frequency, TF over GST control); with GABPA, 1.13 fold enrichment (6-mer frequency, TF over GST control); in the experiment with ERG, 1.12 fold enrichment (6-mer frequency, TF over GST control); in the experiment with ELF1 it was 1.2 fold enrichment (6-mer frequency, TF over GST control); with EHF, 1.11 fold enrichment (6-mer frequency, TF over GST control). Further, the binding signal with SPI1 was 1.16 fold enrichment (6-mer frequency, TF over GST control); with SPIB, 1.04 fold enrichment (6-mer frequency, TF over GST control); with ELK3, 1.13 fold enrichment (6-mer frequency, TF over GST control).
As to TTTTGT, the binding signal in the experiment with FLI1 is 1.35 fold enrichment (6-mer frequency, TF over GST control); with ELK1, 1.18 fold enrichment (6-mer frequency, TF over GST control); with GABPA, 1.36 fold enrichment (6-mer frequency, TF over GST control); with ERG it was 1.39 fold enrichment (6-mer frequency, TF over GST control); in the experiment with ELF1 it was 1.33 fold enrichment (6-mer frequency, TF over GST control); with EHF it was 1.33 fold enrichment (6-mer frequency, TF over GST control). Moreover, the binding signal with SPI1 is 1.43 fold enrichment (6-mer frequency, TF over GST control); with SPIB it was 1.37 fold enrichment (6-mer frequency, TF over GST control); with ELK3, 1.27 fold enrichment (6-mer frequency, TF over GST control).
In the case of ATGGTT, the binding signal in the experiment with FLI1 is 1.41 fold enrichment (6-mer frequency, TF over GST control); with ELK1, 1.28 fold enrichment (6-mer frequency, TF over GST control); with GABPA it was 1.28 fold enrichment (6-mer frequency, TF over GST control); in the experiment with ERG, 1.35 fold enrichment (6-mer frequency, TF over GST control); with ELF1 it was 1.39 fold enrichment (6-mer frequency, TF over GST control); with EHF, 1.28 fold enrichment (6-mer frequency, TF over GST control). In addition, the binding signal with SPI1 is 1.3 fold enrichment (6-mer frequency, TF over GST control); with SPIB it was 1.3 fold enrichment (6-mer frequency, TF over GST control); with ELK3, 1.39 fold enrichment (6-mer frequency, TF over GST control).
CGTTAA: the binding signal was 1.12 fold enrichment (6-mer frequency, TF over GST control) with FLI1; 1.17 fold enrichment (6-mer frequency, TF over GST control) with ELK1; 1.11 fold enrichment (6-mer frequency, TF over GST control) in the experiment with GABPA; 1.17 fold enrichment (6-mer frequency, TF over GST control) in the experiment with ERG; 1.14 fold enrichment (6-mer frequency, TF over GST control) with ELF1; 1.1 fold enrichment (6-mer frequency, TF over GST control) with EHF. Further, the binding signal in the experiment with SPI1 was 1.1 fold enrichment (6-mer frequency, TF over GST control); in the experiment with SPIB, 1.13 fold enrichment (6-mer frequency, TF over GST control); with ELK3, 1.21 fold enrichment (6-mer frequency, TF over GST control).
Turning to ACAAAT, the binding signal with FLI1 was 1.09 fold enrichment (6-mer frequency, TF over GST control); with ELK1, 1.18 fold enrichment (6-mer frequency, TF over GST control); in the experiment with GABPA, 1.12 fold enrichment (6-mer frequency, TF over GST control); with ERG, 1.15 fold enrichment (6-mer frequency, TF over GST control); with ELF1 it was 1.15 fold enrichment (6-mer frequency, TF over GST control); in the experiment with EHF it was 1.19 fold enrichment (6-mer frequency, TF over GST control). For the same sequence, the binding signal with SPI1 was 1.17 fold enrichment (6-mer frequency, TF over GST control); in the experiment with SPIB, 1.11 fold enrichment (6-mer frequency, TF over GST control); in the experiment with ELK3, 1.14 fold enrichment (6-mer frequency, TF over GST control).
Consider CGTATT, for which the binding signal is 1.24 fold enrichment (6-mer frequency, TF over GST control) with FLI1; 1.18 fold enrichment (6-mer frequency, TF over GST control) with ELK1; 1.12 fold enrichment (6-mer frequency, TF over GST control) with GABPA; 1.15 fold enrichment (6-mer frequency, TF over GST control) with ERG; 1.11 fold enrichment (6-mer frequency, TF over GST control) with ELF1; 1.12 fold enrichment (6-mer frequency, TF over GST control) with EHF. The binding signal in the experiment with SPI1 was 1.17 fold enrichment (6-mer frequency, TF over GST control); with SPIB, 1.24 fold enrichment (6-mer frequency, TF over GST control); with ELK3, 1.38 fold enrichment (6-mer frequency, TF over GST control).
As to AGCTAT, the binding signal in the experiment with FLI1 is 1.21 fold enrichment (6-mer frequency, TF over GST control); with ELK1 it was 1.14 fold enrichment (6-mer frequency, TF over GST control); with GABPA it was 1.23 fold enrichment (6-mer frequency, TF over GST control); with ERG it was 1.17 fold enrichment (6-mer frequency, TF over GST control); with ELF1, 1.16 fold enrichment (6-mer frequency, TF over GST control); with EHF, 1.23 fold enrichment (6-mer frequency, TF over GST control). Besides, the binding signal in the experiment with SPI1 was 1.15 fold enrichment (6-mer frequency, TF over GST control); with SPIB it was 1.26 fold enrichment (6-mer frequency, TF over GST control); with ELK3, 1.24 fold enrichment (6-mer frequency, TF over GST control).
For the sequence TCACCT, the binding signal with FLI1 was 1.25 fold enrichment (6-mer frequency, TF over GST control); with ELK1, 1.31 fold enrichment (6-mer frequency, TF over GST control); in the experiment with GABPA it was 1.27 fold enrichment (6-mer frequency, TF over GST control); with ERG it was 1.23 fold enrichment (6-mer frequency, TF over GST control); with ELF1, 1.2 fold enrichment (6-mer frequency, TF over GST control); with EHF it was 1.21 fold enrichment (6-mer frequency, TF over GST control). For the same sequence, the binding signal with SPI1 is 1.21 fold enrichment (6-mer frequency, TF over GST control); in the experiment with SPIB it was 1.13 fold enrichment (6-mer frequency, TF over GST control); in the experiment with ELK3, 1.22 fold enrichment (6-mer frequency, TF over GST control).

The record behind these values is article PMC7862700, “An all-to-all approach to the identification of sequence-specific readers for epigenetic DNA modifications on cytosine”.
